The panel holds about 83,000 compounds, 20% with a hit somewhere; the sample as a whole holds those more often.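 Activity criterion: percent growth below 10, measured after cells in 96-well plates were exposed to a single compound concentration for 48 hours.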 Values without a mark were called inactive. The source made the active and inactive calls.
Test system: MDA-MB-468 breast
Assay: NCI-60 one-dose screen, 48 h (100 = growth as untreated, 0 = no growth, -100 = all killed)
Conditions: 10 µM unless noted

Row | SMILES | growth
1 | Fc1ccc(-c2cn3c(nc4ccccc43)c(-c3ccccc3)n2)cc1 | 82.8%
2 | CSCCC(NC(=O)C(Cl)Cl)C(=O)O (stereo not drawn) | 94.6%
3 | OCCNc1nc(NCCO)nc(Nc2ccc(C3=NN(c4cc(Cl)cc(Cl)c4)C(c4ccccc4)C3)cc2)n1 (stereo not drawn) | 73.5%
4 | CCc1cccc2c3c(sc12)C(c1ccc(F)cc1)C(C#N)=C(/N=C/c1ccc(Cl)cc1)O3 (stereo not drawn) | 31%
5 | CCCC(CCC)(C(N)=O)C(=O)O | 105%
6 | C[C@@H]1N=C(c2ccc3ccccc3c2)Nc2nc3ccccn3c2C1=O | 50.5%
7 | CCCCCCCCCCCCC[N+](C)(C)Cc1ccccc1 | -25.3% (active)
8 | CC(=C(c1ccc(OCCN2CCCC2)cc1)c1ccc(OCCN2CCCC2)cc1)c1ccc(Cl)cc1 | -85.3% (active)
9 | COc1ccc(-c2nnc(SCc3ccc(O)c4ncccc34)n2-c2ccccc2)cc1 | 10.3%
10 | N#Cc1c(-c2cccc(Cl)c2)cc(-c2cccnc2)[nH]c1=O | 49.3%
11 | Oc1ccc(O)c(-c2ccccc2)c1 | 33.2%
12 | Cc1nn(-c2ccccc2)c(N2CCCCC2)c1/C=N/NC(=O)Cn1c(=O)sc2ccccc21 | 85.5%
13 | C#C[C@@]1(O)[C@@H](CO)O[C@@H](n2cc(Br)c3c(N)ncnc32)[C@@H]1O | -45.1% (active)
14 | CC(=O)N=c1ccc2nc3c(cc(N)c4ccccc43)oc-2c1 | -44.5% (active)
15 | CCNc1cc(-c2cccc(OC(F)(F)F)c2)nc2ccc(N3CCCC3)cc12 | -34.9% (active)
16 | COc1ccc(-c2nn(-c3cccc(NC(=O)c4cccc(C(F)(F)F)c4)c3)cc2-c2ccncc2)cc1Cl | 31.4%
17 | CC(C)N1C(=O)/C(=c2\sc3n(c2=O)C2C(NN=3)N(C)C(=O)N2C)c2ccccc21 (stereo not drawn) | 37.3%
18 | CC(=O)c1ccc2c(c1)c1ccccc1n2C | 79.5%
19 | CN1CCN(c2ccc(-c3cc4c(Nc5ccc(F)c(Cl)c5)ncnn4c3)cc2)CC1 | 7.99% (active)

Row | SMILES | growth
20 | CCCc1cccc(CCC)c1NC(=O)Nc1cc(Cl)cc(Cl)c1 | 98.8%
21 | O=C(O)CCC(NC(=O)OCc1ccccc1)C(=O)O (stereo not drawn) | 101%
22 | C=C(C)CCCC(C)CC#N (stereo not drawn) | 93.3%
23 | COc1ccc(-c2c3c(N)c4c(nc3nc3c2c(C)nn3-c2ccccc2)CCCC4)cc1 | 70.3%
24 | COC1=CC(c2ccc[nH]2)=N/C1=C\c1[nH]c(C)c(C(=O)OCc2ccccc2)c1C | -83.2% (active)
25 | O=C(c1ccncc1)N1N=C(c2ccc(Cl)cc2)CC1c1c[nH]c2ccccc12 (stereo not drawn) | 102%
26 | O=C1Nc2cc(Cl)ccc2Oc2cc(Oc3ccccc3)ccc21 | 1.71% (active)
27 | Brc1cc(-c2cc(-c3ccc4c(c3)OCCO4)[nH]n2)cs1 | 12%
28 | C=C1C(=O)O[C@H]2[C@H]1CC/C(CNC(=O)Cc1c[nH]c3ccccc13)=C\CC[C@@]1(C)O[C@@H]21 | -79.9% (active)
29 | Cc1ccc(Cl)cc1Nc1nc(C(F)(F)F)ccc1C(=O)N/N=C/c1c(Cl)cccc1Cl | -13.1% (active)
30 | CN1C(=O)/C(=C/c2ccc(C(=O)Nc3ncc(Cc4ccccc4Cl)s3)cc2)SC1=S | 40.3%
31 | CSc1nnc(-c2cnn3c2NC(c2ccccc2)C3)n1-c1ccc(C(F)(F)F)cc1 (stereo not drawn) | 71.1%
32 | CCCCNC(=O)NS(=O)(=O)c1ccc(N2N=C(c3ccc(C)cc3C)CC2c2ccc(OC)cc2)cc1 (stereo not drawn) | 65.1%
33 | C=CCN1C(=O)[C@]2(SC1=S)[C@H](c1cccc(Cl)c1)CN(C)[C@]21C(=O)NC2C=CC(Cl)=C[C@H]21 (stereo partly drawn) | 27%
34 | C[C@]12C[C@H](O)[C@H]3[C@@H](CCC4=CC(=O)CC[C@@]43C)[C@@H]1CC[C@@H]2C(=O)CO | 84.4%
35 | C(=N/Nc1ncnc2nc[nH]c12)/c1ccccn1 | -27.3% (active)
36 | COCCN(C(=O)c1ccc(F)cc1F)c1c(N)n(Cc2ccccc2)c(=O)[nH]c1=O | 87.8%
37 | COc1cc(/C=C/C(=O)c2ccc(Oc3ncnc4ccccc34)cc2)cc(OC)c1OC | 13.8%
38 | CCN(CC)CC(O)Cc1ccc(OC)cc1 (stereo not drawn) | 97.9%

Source: PubChem BioAssay (NCI)
